The source made the active and inactive calls. How the calls were made is not given here.

The target in this assay is Pantothenate synthetase (Mycobacterium tuberculosis (strain ATCC 25618 / H37Rv)) (UniProt P9WIL5). The experiment in a line: Recombinant Mtb pantothenate synthetase (PanC) inhibitors, coupled enzyme, confirmatory (AID 375).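 Further: 0% = full reaction with vehicle and 100% = no enzyme background.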 The settings on record: coupled enzyme assay; at 10 µM, active compounds read high.
Sequence of Pantothenate synthetase (Mycobacterium tuberculosis (strain ATCC 25618 / H37Rv)) (P9WIL5 whole entry, looked up): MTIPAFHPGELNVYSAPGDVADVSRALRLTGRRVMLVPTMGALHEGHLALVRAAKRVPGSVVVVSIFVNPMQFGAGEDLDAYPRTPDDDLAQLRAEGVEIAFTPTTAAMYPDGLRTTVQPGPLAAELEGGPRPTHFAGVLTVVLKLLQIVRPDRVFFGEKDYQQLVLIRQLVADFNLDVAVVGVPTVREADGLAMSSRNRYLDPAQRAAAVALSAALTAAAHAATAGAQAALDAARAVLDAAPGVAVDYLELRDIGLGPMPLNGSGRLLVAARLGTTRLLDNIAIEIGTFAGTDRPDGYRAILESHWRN
Regarding `N#Cc1cc2sc3nnc(-c4ccncc4)n3c2cc1C#N`, the inhibition was 0% (inactive).
Then `CCOC(=O)N1CCN(Cc2cc(=O)oc3ccc4ccccc4c23)CC1`, with 6% (inactive); and `CCCC(=O)Nc1ncnc2c1ncn2[C@@H]1O[C@@H]2COP(=O)(O)O[C@H]2[C@H]1OC(=O)CCC`, with 0% (inactive).
Consider `CCc1cccc(NS(=O)(=O)c2c(C)n[nH]c2C)c1`, for which the inhibition is 0% (inactive).
As for `Cn1c(-c2cc(Br)ccc2O)n[nH]c1=S`, the inhibition is 2% (inactive).
For `CN(C(=O)Cn1c(=O)n(CCCCC(=O)NC2CCCC2)c(=O)c2ccccc21)C1CCCCC1`, the inhibition is 0% (inactive).
The result for `CC(C(=O)N1CCCCC1)n1ncn2cccc2c1=O` (configuration not stated) reads 0% (inactive).

The term inhibition denotes how much of the control response was suppressed.

These data come from PubChem BioAssay.
